Measurements published in PubChem BioAssay AID463173 (ICCB-Longwood Screening Facility, Harvard Medical School, 2010).
About 1,700 (3.3%) of roughly 52,000 compounds were called active. No stated cut-off is given here; in the data, active means survival mostly below about 52% (no sharp cut-off); inactive means mostly above about 56%. The list comes from a sample in which actives are over-represented; it also holds similar structures and randomly drawn compounds.

Test system: Wild type
Assay: growth inhibition of S. aureus wild type versus tarO mutant, primary screen, teichoic acid synthesis inhibitors, RN4220, OD600 (AID 463173)
Conditions: S. aureus RN4220 wild type/DeltatarO growth, OD600, 18 h, active compounds read low, screened at 18.75 µg/mL (by protocol)

| Structure (SMILES) | survival |
| --- | --- |
| CCOC(=O)c1cc(-c2ccc(OC)cc2)nn1Cc1ccccc1 | 10% (active) |
| CC(C)CC(=O)Nc1c(C(=O)N2CCN(c3ccccc3)CC2)oc2ccccc12 | 96% (inactive) |
| COc1ccc(-c2noc(CN(C)S(=O)(=O)c3c(C)cc(C)cc3C)n2)cc1OC | 78% (inactive) |
| CCc1ccc(NC(=O)CN2C(=O)c3ccccc3Sc3ccc(C(=O)N4CCCC4)cc32)cc1 | 82% (inactive) |
| Cc1ccc(C)c(CSc2nnc(C)n3c2cc2sccc23)c1 | 65% (inactive) |
| Cc1ccc(C)c(Nc2cc(C(=O)NCCCN(C)C3CCCCC3)c3ccccc3n2)c1 | 99% (inactive) |
| O=C(C1CCC(Cn2c(=O)c3sccc3n(Cc3ccccc3)c2=O)CC1)N1CCOCC1 (stereo not drawn) | 95% (inactive) |
| CCc1ccc(-c2cc(C)no2)cc1S(=O)(=O)Nc1cc(OC)c(OC)c(OC)c1 | 83% (inactive) |
| COc1ccc(CNC(=O)c2ccc3c(c2)N(C)C(=O)C2CCCCN32)cc1OC (stereo not drawn) | 59% (inactive) |
| Cc1ccc(C(=O)NC(C)C)cc1C | 110% (inactive) |
| Cc1ccc(S(=O)(=O)NCC2CCC(C(=O)NCc3ccc(F)cc3)CC2)cc1 (stereo not drawn) | 75% (inactive) |
| COc1ccc(-c2cc(C(=O)Oc3ccc(Cl)cc3)c3ccccc3n2)cc1 | 60% (inactive) |
| CC(C)OCCCNC(=O)C(=O)Nc1c2c(nn1-c1ccccc1)CS(=O)(=O)C2 | -6% (active) |
| CCCCN(CC)CCNC(=O)CCn1cnc2onc(-c3ccc(F)cc3)c2c1=O | 72% (inactive) |
| CCOC(=O)CSc1nc2ccccc2c(=O)n1CCc1ccc(OC)c(OC)c1 | 124% (inactive) |
| COc1cccc(-c2cc(C(F)(F)F)nc(NCCc3ccc(OC)c(OC)c3)n2)c1 | 25% (inactive) |
| CCOCN(C(=O)Cn1c(C)nc2ccccc21)c1c(C)cccc1CC | 124% (inactive) |
| COc1ccc(OCC(=O)Nc2nnc(S(=O)(=O)N3CCc4ccccc43)s2)cc1 | 73% (inactive) |
| Nc1cccc(Cl)c1N1CCOCC1 | 110% (inactive) |
| Cc1oc(-c2cccc(Cl)c2)nc1CN1CCCC(C(=O)NCCc2ccc(Cl)cc2)C1 (stereo not drawn) | -2% (active) |
| Cc1ccc(C)c(N2CCN(C(c3ccc(F)cc3)c3nnc(-c4ccccc4)o3)CC2)c1 (stereo not drawn) | 14% (active) |
| CCOC(=O)CC(NC(=O)c1cc2c(=O)n3cccc(C)c3nc2s1)c1ccc(OCC(C)C)c(OC)c1 (stereo not drawn) | 77% (inactive) |
| Cc1ccc2nc(-c3ccccc3O)c(Nc3ccccc3C)n2c1 | 79% (inactive) |
| Cc1ccc2nc(Cl)c3cc(C(=O)NC4CCCCCC4)sc3c2c1 | 119% (inactive) |

| Structure (SMILES) | survival |
| --- | --- |
| CCOc1ccc(NS(=O)(=O)c2ccc3[nH]cc(C(=O)NC4CCCC4)c(=O)c3c2)cc1 | 55% (inactive) |
| CCc1ccc(CNC(=O)c2cc3c(=O)n(Cc4cccs4)ccc3nc2C)cc1 | 0% (active) |
| COc1ccccc1-n1nc(-c2ccccc2)c2cnc3c(F)cc(F)cc3c21 | 119% (inactive) |
| CCOc1ccc(C(=O)N2CCC(c3ccncc3)CC2)cc1 | 78% (inactive) |
| O=S(=O)(Nc1cccc(-c2ccc(N3CCCCCC3)nn2)c1)c1ccccc1 | 1% (active) |
| NC(=O)CSc1nc2ccc(NC(=O)COc3ccccc3)cc2s1 | 86% (inactive) |
| COc1ccc(CNc2nc(-c3ccccc3)nn2S(=O)(=O)c2ccccc2)cc1 | 4% (active) |
| COc1cc(OC)cc(-c2nc(-c3ccc4c(c3)[nH]c(=O)n4C)no2)c1 | 73% (inactive) |
| CCOC(=O)c1ccc(Nc2cc(-c3ccccc3)nc(C)n2)cc1 | 83% (inactive) |
| CC(=O)c1ccc(N2CCN(S(=O)(=O)c3ccc(-c4cc(C)no4)s3)CC2)cc1 | -6% (active) |
| O=C(Nc1ccccc1C(F)(F)F)N1CC=C(c2c[nH]c3ccccc23)CC1 | 127% (inactive) |
| COc1ccccc1NC(=O)COC(=O)CC(C)(C)CC1=NS(=O)(=O)c2ccccc2N1 | -3% (active) |
| CCOc1ccc(CCNC(=O)c2cnc3c(-c4ccc(F)cc4)c(C)nn3c2C)cc1OCC | 159% (inactive) |
| CCc1ccc(C2=C(C)C(N3CCC(C(=O)NCc4ccc(C)o4)CC3)=NS2(=O)=O)cc1 | 63% (inactive) |
| CCOC(=O)c1c(Nc2ccc(OC)cc2)nnc(-c2ccccc2)c1-c1ccccc1 | 5% (active) |
| CCOC(=O)c1c(-c2ccccc2)oc2ccc(NS(=O)(=O)c3ccc(OC)cc3)cc12 | 66% (inactive) |
| Cc1ccc(C)c(Cn2c(C(C)NC(=O)c3ccc(F)cc3)nc3ccccc32)c1 (stereo not drawn) | 83% (inactive) |
| Cc1ccc(C(=O)c2oc3ccccc3c2NC(=O)Cc2ccccc2)cc1 | 53% (inactive) |
| COc1ccc(NC(=O)c2cc3c([nH]c2=O)CC(c2ccccc2)CC3=O)cc1 (stereo not drawn) | 63% (inactive) |
| COc1ccc(S(=O)(=O)c2cn(C)c3ccc(C)cc3c2=O)cc1 | 82% (inactive) |
| CC1CCCN(CCCNC(=O)c2cc(Sc3ccc(F)cc3)nc3ccccc23)C1 (stereo not drawn) | 14% (active) |
| COc1cc2c(cc1OC)C(COc1ccccc1OC)N(C(=O)c1ccccc1OC)CC2 (stereo not drawn) | 73% (inactive) |
| COc1ccccc1NC(=O)C1=C(C)Nc2c(C(=O)Nc3ccc(C)cc3)cnn2C1c1cccc(OC)c1OC (stereo not drawn) | 14% (active) |
| COc1ccc(OC)c(-c2nc3c(C#N)c[nH]n3c2NC2CCCCC2)c1 | 102% (inactive) |

| Structure (SMILES) | survival |
| --- | --- |
| COc1ccc(NC(=O)C2CCCN(S(=O)(=O)c3c(C)[nH]c(=O)[nH]c3=O)C2)cc1OC (stereo not drawn) | 130% (inactive) |
| CC(Sc1nnc(-c2ccccc2)n1N)C(=O)O (stereo not drawn) | 109% (inactive) |
| CCN(CC)CCCNC(=O)c1c(C)oc2ncn(CC(C)C)c(=O)c12 | 81% (inactive) |
| COc1ccccc1Cn1cc(C(=O)c2ccc(C)cc2)c(=O)c2cc3c(cc21)OCCO3 | 83% (inactive) |
| CC(=O)NCCc1nc2ccccc2n1CCCCOc1ccc(Cl)cc1 | 95% (inactive) |
| COc1c(C)cccc1C(=O)Nc1cccc2ccc(C)nc12 | -14% (active) |
| COc1cccc(NC(=O)Cn2c(=O)n(CCc3cccc(C)c3)c(=O)c3ccccc32)c1 | 82% (inactive) |
| Cc1cn2c(=O)cc(COC(=O)c3cccc(NC(=O)C(C)Oc4ccccc4)c3)nc2s1 (stereo not drawn) | 69% (inactive) |
| Cc1ccc(-c2nc(NC(=O)CSc3ncnc4sc5c(c34)CCC(C)C5)ns2)cc1 (stereo not drawn) | 75% (inactive) |
| CCc1ccccc1NS(=O)(=O)c1ccc2[nH]cc(C(=O)NC3CCCC3)c(=O)c2c1 | 42% (inactive) |
| Cc1cccc(C(=O)Nc2ccc(OCc3cc(=O)n4ccc(C)cc4n3)cc2)c1 | 55% (inactive) |
| O=C(NCc1ccc2c(c1)CCN2C(=O)c1ccc(F)cc1)c1cc2ccccc2[nH]1 | 99% (inactive) |
| COc1ccccc1CNC(=O)CCC1N=C2c3ccccc3N=C(SCc3ccc(Cl)cc3)N2C1=O (stereo not drawn) | 0% (active) |
| CC(=O)c1cccc(NC(=O)c2ccc3c(c2)CCN3S(=O)(=O)c2ccccc2)c1 | 71% (inactive) |
| CCC(C)Sc1oc(-c2ccco2)nc1S(=O)(=O)c1ccc(C)cc1 (stereo not drawn) | -12% (active) |
| O=C(NCc1ccccc1)c1nc(S(=O)(=O)Cc2ccccc2)ncc1Cl | 42% (inactive) |
| CCOC(=O)c1c(C)[nH]c(CCC(=O)Nc2ccc(C)c(F)c2)c1C | 70% (inactive) |
| COc1cccc(NC(=O)Cn2cc(C(=O)C3CCCCC3)c3ccccc32)c1 | 73% (inactive) |
| CCc1nc(C)cn1S(=O)(=O)c1ccc(Cl)c(Cl)c1OC | 77% (inactive) |
| Cc1ccc(NC(=O)CSc2nnc3nc(C)cc(C)n23)cc1 | 73% (inactive) |
| CCCC12CN3CC(CCC)(CN(C1)C3c1ccc(OC(C)C)cc1)C2=O (stereo not drawn) | 39% (inactive) |
| CCc1ccc(NC(=O)c2ccc(CN3CC(=O)N4CCCCC4C3=O)cc2)cc1 (stereo not drawn) | 87% (inactive) |
| Cc1cc2c(cc(C(=O)OC(C(=O)NCC3CCCO3)C(C)C)n2C)o1 (stereo not drawn) | 120% (inactive) |
| CC1C(=O)N2CCCc3cc(S(=O)(=O)N4CCC(C(N)=O)CC4)cc1c32 (stereo not drawn) | -3% (active) |

| Structure (SMILES) | survival |
| --- | --- |
| COc1ccccc1CNC(=O)c1ccc(CN2CC(=O)N3CCCCC3C2=O)cc1 (stereo not drawn) | 72% (inactive) |
| Cc1nn2c(C)c(C(=O)N3CCN(c4ccc(Cl)cc4)CC3)cnc2c1-c1ccc(F)cc1 | 72% (inactive) |
| Cc1ccc(NC(=O)c2sc3ccccc3c2Cl)cc1 | 76% (inactive) |
| Cc1ccc(-c2c(C(=O)NCc3ccc(F)cc3)oc(=O)c3ccccc23)cc1 | 76% (inactive) |
| O=C(Nc1cccs1)Nc1cc(C(F)(F)F)ccc1Cl | 26% (inactive) |
| Cc1ccc(NC(=O)c2c(NC(=O)C(F)(F)F)sc3c2CCCCC3)cc1 | -3% (active) |
| CCN(c1ccccc1C)S(=O)(=O)c1nnc(NC(=O)c2ccc(OC)c(OC)c2)s1 | 42% (inactive) |
| CCc1ccccc1NS(=O)(=O)c1ccc2[nH]cc(C(=O)N3CCCCC3)c(=O)c2c1 | 127% (inactive) |
| CN1C(=O)C(CC(=O)NCC2CCCCC2)SC1=Nc1ccccc1 (stereo not drawn) | 99% (inactive) |
| Cc1ccc(-c2nn(CC(=O)NC3CCCC3)c3c2cnc2ccc(F)cc23)cc1C | 74% (inactive) |
| Cc1ccc(-c2cnc(NCc3c(F)cccc3Cl)n2C)cc1 | -12% (active) |
| O=C(CCc1nc2cccnc2n1Cc1cccs1)Nc1cccc(C(F)(F)F)c1 | 79% (inactive) |
| O=C(c1ccc2c(c1)N(Cc1ccc(Cl)cc1)C(=O)c1ccccc1S2=O)N1CCOCC1 (stereo not drawn) | 83% (inactive) |
| O=C(C1CCN(c2ncnc3c2nc2n3CCCCC2)CC1)N1CCN(c2ccccc2F)CC1 | 82% (inactive) |
| Cc1ccc(-c2nc(C)c(CCNC(=O)C(=O)Nc3ccc(C)c(Cl)c3)s2)cc1 | 76% (inactive) |
| COc1cc(C)ccc1OCCSc1nc(-c2cccc(C)c2)nc2cc(=O)[nH]n12 | 88% (inactive) |
| Cc1ccc(-n2ncc(C(=O)NCc3ccco3)c2C2CCN(C(=O)OC(C)(C)C)CC2)cc1C | 72% (inactive) |
| Cc1ccc(-c2nc3ccccc3o2)cc1NC(=O)c1cccc2c(Cl)cccc12 | 62% (inactive) |
| CCc1ccc(-n2c(N3CCN(c4cccc(C)c4C)CC3)nc3ccccc3c2=O)cc1 | 81% (inactive) |
| COC(=O)c1ccc(NC(=O)CC2C(=O)N(c3ccc(F)cc3)C(=O)N2Cc2ccc(OC)cc2)cc1 (stereo not drawn) | 131% (inactive) |
| O=c1[nH]c2ccccc2c(O)c1-c1nc2ccccc2c(=O)[nH]1 | 109% (inactive) |
